“And” between values parts separate entries of the source, which are not always exact repeats. Equal entries are not always repeated. The campaign covered roughly 5,500 compounds. About 2,000 (36%) were called active. Not shown: some 18% with an inconclusive outcome. Cut-off read from the data, not from the text of the source: active = normalized growth mostly below about 0.91 (no sharp cut-off); inconclusive = no clear call, values can overlap the other calls; inactive = mostly above about 0.92. Some of the results follow.
Assay: chemical genetic growth profiling, strain panel (AID 1159580);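 note: tested at 20 µM; growth read once vehicle control cultures reached saturation at 30 °C; 1 = growth at the plate median or of vehicle wells; lower values mean less growth of the strain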
Details: S. cerevisiae deletion strains, growth OD

Measured: normalized growth

O=C(O)c1ccccc1OP(=O)(O)O
inactive: locus YAL021C, strain ccr4, stronger effect = lower value 0.962 | locus YAL026C, strain drs2, stronger effect = lower value 1.01 | locus YAL030W, strain snc1, stronger effect = lower value 1 | locus YBL061C, strain skt5, stronger effect = lower value 1.01 | locus YBR009C, strain hhf1, stronger effect = lower value 1.03 | locus YBR021W, strain FUR4, stronger effect = lower value 1.01 | locus YBR023C, strain chs3, stronger effect = lower value 1.01 | locus YBR171W, strain sec66, stronger effect = lower value 1.01 | locus YBR229C, strain ROT2, stronger effect = lower value 1.01 | locus YBR231C, strain swc5, stronger effect = lower value 1.02 | locus YBR279W, strain paf1, stronger effect = lower value 1 | locus YCL011C, strain gbp2, stronger effect = lower value 1.01 | locus YCL016C, strain dcc1, stronger effect = lower value 1 | locus YCL029C, strain bik1, stronger effect = lower value 0.994 | locus YCL061C, strain MRC1, stronger effect = lower value 1 | locus YCL069W, strain vba3, stronger effect = lower value 0.997 | locus YCR088W, strain abp1, stronger effect = lower value 1.01 | locus YDL005C, strain med2, stronger effect = lower value 1 | locus YDL035C, strain GPR1, stronger effect = lower value 1.01 | locus YDL040C, strain nat1, stronger effect = lower value 0.996 | locus YDL074C, strain BRE1, stronger effect = lower value 1.02 | locus YDL101C, strain DUN1, stronger effect = lower value 1.02 | locus YDL134C, strain PPH21, stronger effect = lower value 1.02 | locus YDL185W, strain tfp1, stronger effect = lower value 0.976 | locus YDL192W, strain arf1, stronger effect = lower value 0.989 | locus YDR001C, strain nth1, stronger effect = lower value 0.993 | locus YDR069C, strain doa4, stronger effect = lower value 1.02 | locus YDR101C, strain arx1, stronger effect = lower value 1.01 | locus YDR137W, strain rgp1, stronger effect = lower value 0.987 | locus YDR150W, strain NUM1, stronger effect = lower value 1.01 | locus YDR159W, strain sac3, stronger effect = lower value 1.02 | locus YDR162C, strain NBP2, stronger effect = lower value 1.02 | locus YDR195W, strain ref2 1.01 | locus YDR297W, strain sur2, stronger effect = lower value 1 | locus YDR318W, strain mcm21, stronger effect = lower value 0.992 | locus YDR334W, strain swr1, stronger effect = lower value 1 | locus YDR335W, strain msn5, stronger effect = lower value 1.01 | locus YDR388W, stronger effect = lower value 0.987 | locus YDR392W, strain spt3, stronger effect = lower value 0.979 | locus YDR502C, strain sam2, stronger effect = lower value 0.994 | locus YEL003W, strain gim4, stronger effect = lower value 1.01 | locus YEL037C, strain rad23, stronger effect = lower value 0.997 | locus YEL061C, strain CIN8 (second series), stronger effect = lower value 1.01 | locus YEL061C, strain CIN8, stronger effect = lower value 1.01 | locus YER015W, strain faa2, stronger effect = lower value 1.01 | locus YER016W, strain bim1, stronger effect = lower value 1 | locus YER110C, stronger effect = lower value 0.992 | locus YER111C, strain swi4, stronger effect = lower value 1.01 | locus YER155C, strain BEM2 (second series), stronger effect = lower value 1.05 | locus YER155C, strain BEM2, stronger effect = lower value 1.01 | locus YER167W, strain BCK2, stronger effect = lower value 1.01 | locus YFR010W, strain ubp6, stronger effect = lower value 1.03 | locus YGL078C, strain dbp3, stronger effect = lower value 0.997 | locus YGL086W, strain mad1, stronger effect = lower value 0.996 | locus YGL167C, strain pmr1, stronger effect = lower value 1.01 | locus YGL173C, strain kem1, stronger effect = lower value 1.01 | locus YGL227W, strain vid30, stronger effect = lower value 1.01 | locus YGL240W, strain doc1, stronger effect = lower value 1.02 | locus YGL248W, strain PDE1, stronger effect = lower value 1.02 | locus YGL253W, strain hxk2, stronger effect = lower value 1.04 | locus YGR135W, strain pre9, stronger effect = lower value 0.988 | locus YGR252W, strain gcn5, stronger effect = lower value 0.97 | locus YHR013C, strain ard1, stronger effect = lower value 0.997 | locus YHR027C, strain rpn1, stronger effect = lower value 1 | locus YHR030C, strain SLT2, stronger effect = lower value 1.01 and 0.96 | locus YHR079C, strain IRE1 (second series), stronger effect = lower value 0.996 | locus YHR079C, strain IRE1, stronger effect = lower value 0.95 | locus YHR094C, strain hxt1, stronger effect = lower value 0.991 | locus YHR129C, strain ARP1, stronger effect = lower value 1.01 | locus YHR142W, strain chs7, stronger effect = lower value 0.958 | locus YHR200W, strain rpn10, stronger effect = lower value 0.995 | locus YIL066C, strain RNR3, stronger effect = lower value 1.02 | locus YIL073C, strain SPO22, stronger effect = lower value 0.999 | locus YIL125W, strain kgd1, stronger effect = lower value 0.987 | locus YIR030C, strain dcg1, stronger effect = lower value 0.995 | locus YJL092W, strain hpr5, stronger effect = lower value 1 | locus YJL095W, strain BCK1 (second series), stronger effect = lower value 1 | locus YJL095W, strain BCK1, stronger effect = lower value 1.03 and 0.973 | locus YJL115W, strain asf1, stronger effect = lower value 0.99 | locus YJL129C, strain trk1, stronger effect = lower value 1 | locus YJL134W, strain LCB3, stronger effect = lower value 1 | locus YJL154C, strain vps35, stronger effect = lower value 0.996 | locus YJL164C, strain tpk1, stronger effect = lower value 0.981 | locus YJL166W, strain qcr8, stronger effect = lower value 1.01 | locus YJL168C, strain set2, stronger effect = lower value 0.986 | locus YJL187C, strain SWE1 (second series), stronger effect = lower value 1.02 | locus YJL187C, strain SWE1, stronger effect = lower value 0.997 | locus YJR043C, strain POL32, stronger effect = lower value 1.01

From PubChem BioAssay AID1159580 (chemical genetic matrix, 2015)
